According to PubChem BioAssay AID2842 (Southern Research Institute, 2010):
In all, about 24,000 compounds went through this assay and about 1,200 (5%) were called active. About 2% were inconclusive and are not listed. No rule for the calls is given here. Only a sample is shown.

Experiment: Mycobacterium tuberculosis H37Rv growth inhibition, putative kinase inhibitor library, confirmatory dose response (AID 2842);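 as to inhibition: bacteria incubated one week before Alamar blue readout; 0% = bacteria only wells and 100% = bacteria with high antibiotic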
Settings: M. tuberculosis H37Rv growth inhibition; CC50: measured here: Vero cell cytotoxicity; inhibition: stronger effect = higher value

Row | SMILES | inhibition | CC50 [mg/L]
1 | CCOc1ccc(/C(O)=C2\C(=O)C(=O)N(CCCn3ccnc3)C2c2ccc(F)cc2)cc1Cl (stereo not given) | -17.6% (inactive) | 
2 | CSc1ccc2nc(Nc3ccc(F)cc3F)sc2c1 | 8.52% (inactive) | 
3 | C=CCOC(=O)C1=C(C)Nc2[nH]c(=O)[nH]c(=O)c2C1c1ccc(Cl)c(Cl)c1 (stereo not given) | -6.17% (inactive) | 
4 | Nc1nc(SCC(=O)N2CCCCCC2)[nH]c(=O)c1NC(=O)c1ccco1 | -18.5% (inactive) | 
5 | O=C(Nc1nc(-c2ccc(Cl)cc2Cl)cs1)c1ccc2c(c1)OCCO2 | 0.34% (inactive) | 
6 | CC1=C(C(=O)Nc2ccc(Cl)cc2)C(c2ccccc2Cl)C(C#N)=C(SCC(N)=O)N1 (stereo not given) | 71.6% (inactive) | 
7 | Cc1nc2sc(C(N)=O)c(N)c2c(-c2ccccc2)c1C(=O)Nc1ccccc1 | 1.79% (inactive) | 
8 | CCOC(=O)c1cnc2ccc(OCC)cc2c1Nc1cccc(Cl)c1C | -5.22% (inactive) | 
9 | COc1ccc(-n2c(=O)[nH]cc(C(=O)Nc3ccc4c(c3)OCO4)c2=O)cc1OC | 1.59% (inactive) | 
10 | Cc1ccccc1NC(=O)Cc1csc(NS(=O)(=O)c2ccc(Cl)cc2)n1 | -5.2% (inactive) | 
11 | Cc1ccnc(NC(=O)NC2CC(=O)N(c3ccc(F)cc3)C2)c1 (stereo not given) | 11.3% (inactive) | 
12 | CCOC(=O)c1oc2ccccc2c1NC(=O)c1ccc(F)c(F)c1 | 3.18% (inactive) | 
13 | CC1CCc2c(sc(NC(=O)c3ccc4ccccc4c3)c2C#N)C1 (stereo not given) | 1.23% (inactive) | 
14 | CCCCCCCNC(=O)c1c(N)n(/N=C/c2ccco2)c2nc3ccccc3nc12 | -9.39% (inactive) | 
15 | O=C(O)COc1ccccc1/C=C1/SC(=S)N(NC(=O)c2ccco2)C1=O | -1.98% (inactive) | 
16 | CNC(=O)c1c(NC(=O)CC2SC(=O)NC2=O)sc2c1CCCC2 (stereo not given) | -3.54% (inactive) | 
17 | Cc1ccc(C(=O)Nc2cc(C)c3c(=O)oc4ccccc4c3n2)cc1[N+](=O)[O-] | -2.97% (inactive) | 
18 | O=C(CN1N=NC2C(=O)N(c3ccc(Cl)cc3)C(=O)C21)Nc1ccccc1Cl (stereo not given) | 0.65% (inactive) | 
19 | COc1ccc(NC(=O)C2=C(C)Nc3ncnn3C2c2ccc(C#N)cc2)cc1 (stereo not given) | -1.94% (inactive) | 
20 | COc1ccc(/C(O)=C2\C(=O)C(=O)N(CCCn3ccnc3)C2c2cccc(F)c2)cc1Cl (stereo not given) | -11.8% (inactive) | 
21 | O=C(CSc1nc2c(c(=O)n1-c1ccc(Cl)cc1)SCC2)Nc1ccc2c(c1)OCO2 | -11.7% (inactive) | 
22 | Cn1c(SCC(=O)N2CCOCC2)nnc1-c1c[nH]c2ccccc12 | -12.7% (inactive) | 
23 | O=C(Nc1nnc(-c2ccc(F)cc2)s1)c1ccccc1 | 8.84% (inactive) | 
24 | CCN1CCN(c2nc(Nc3ccc(OC)cc3)c3nccnc3n2)CC1 | -0.8% (inactive) | 
25 | CCc1ccc(NC(=O)CSc2nc(-c3cccs3)nc3c2c(=O)n(C)c(=O)n3C)cc1 | -5.83% (inactive) | 
26 | CCOc1ccc(C(=O)Nc2nnc(C34CC5CC(CC(C5)C3)C4)s2)cc1 | 9.95% (inactive) | 
27 | COc1ccc(CCNC(=O)C(=O)NCC(c2ccco2)N2CCc3ccccc32)cc1 (stereo not given) | -2.72% (inactive) | 

Row | SMILES | inhibition | CC50 [mg/L]
28 | CSc1ccc2nc(Nc3cc(C)ccc3C)sc2c1 | 13.8% (inactive) | 
29 | COc1cc(CN2CCNC(=O)C2CC(=O)O)cc(OC)c1 (stereo not given) | -0.59% (inactive) | 
30 | COCCOC(=O)C1=C(C)NC(=O)NC1c1ccc(OC)cc1 (stereo not given) | -0.33% (inactive) | 
31 | COC(=O)c1ccc(CSc2nnc3[nH]c(=O)c(C)c(C)n23)o1 | -3.33% (inactive) | 
32 | CC(=O)Nc1ccc(NC(=O)CSc2ccc(-c3ccc(Cl)cc3)nn2)cc1 | 0% (inactive) | 
33 | O=C(COc1ccccc1F)NC1CC(=O)N(c2ccc(Cl)cc2)C1 (stereo not given) | 7.9% (inactive) | 
34 | CCOc1cccc2c1OC(c1cccnc1)N1N=C(c3cccc(O)c3)CC21 (stereo not given) | -10.5% (inactive) | 
35 | O=C(CC1Nc2cccc3cccc(c23)NC1=O)Nc1ccc(F)cc1 (stereo not given) | 27.5% (inactive) | 
36 | COc1ccc2nc(NC(=O)c3cc(-c4ccccc4)nc4ccccc34)sc2c1 | 95.1% (inactive) | > 40
37 | COc1cccc(C(=O)COC(=O)c2cc3cc(Br)cc(OC)c3oc2=O)c1 | -0.935% (inactive) | 
38 | CCOC(=O)c1nn(-c2ccc(C)cc2)c(=O)cc1NCc1ccncc1 | -9.72% (inactive) | 
39 | COc1ccc(/C=C2\SC(=S)N(CCC(=O)Nc3nccs3)C2=O)cc1OC | -4.88% (inactive) | 
40 | COc1ccccc1N1C(=O)N(c2cccc([N+](=O)[O-])c2)C2CS(=O)(=O)CC21 (stereo not given) | -5.59% (inactive) | 
41 | CCS(=O)(=O)c1ccccc1C(=O)Nc1sc2c(c1C(N)=O)CCC(C)C2 (stereo not given) | -17.6% (inactive) | 
42 | O=C(Nc1ccc(F)cc1)c1cn(Cc2ccccc2)cc2c(=O)n(-c3ccccc3)nc1-2 | -8.1% (inactive) | 
43 | O=C(CCCc1ccccc1)Nc1c(C(=O)Nc2ccc3c(c2)OCO3)oc2ccccc12 | -0.74% (inactive) | 
44 | Fc1ccc2nc(Nc3nnc(-c4cccs4)o3)sc2c1 | 36% (inactive) | 
45 | COc1cccc(-c2nc(C(N)=O)c3[nH]c(=O)n(-c4ccccc4F)c3n2)c1 | -10.4% (inactive) | 
46 | Cc1ccc(NC(=O)c2oc3ccccc3c2NC(=O)c2ccc([N+](=O)[O-])cc2)cc1 | 3.31% (inactive) | 
47 | COc1ccc2cc(CCNC(=O)c3ccccc3OC)c(=O)[nH]c2c1 | 5.57% (inactive) | 
48 | Cc1c(C(=O)O)c2cc(O)ccc2n1C | 12.9% (inactive) | 
49 | O=C(CN1C(=O)CCC1=O)Nc1nc(-c2ccc(Cl)c(Cl)c2)cs1 | 0.41% (inactive) | 
50 | COc1ccc(Cl)cc1NC(=O)CSc1nnc(CCC(=O)O)c(=O)n1N | -10.7% (inactive) | 
51 | O=C(Nc1nc2c(s1)CCCC2)c1coc2ccccc2c1=O | -2.85% (inactive) | 
52 | O=C(NCc1ccc2[nH]c3c(c2c1)CCCC3)Nc1ccccc1 | 62.6% (inactive) | 
53 | COc1ccc(Nc2ncnc(N)c2[N+](=O)[O-])c(OC)c1 | 0.53% (inactive) | 
54 | Cc1ccc(-c2csc(Nc3ccc(O)c(C(=O)O)c3)n2)cc1 | -6.04% (inactive) | 
